Hits are enriched below; roughly 3.3% of the tested compounds scored in any of these assays.
14-3-3 Bad inh – disrupts binding of bovine 14-3-3 zeta to phospho-Bad peptide | P63103 | 220,000 compounds, 0.71% hits | inhibition, % at 21.7 µM | TR-FRET 14-3-3zeta/Dy647-pBad peptide displacement, 1 h;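 active means inhibition above about 70%, limit read from the data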
eIF4E-4G inh – eIF4E/eIF4G interaction inhibition in translation initiation. P63073+Q04637. TR-FRET eIF4E-eIF4GI(517-606) binding, 2 h. inhibition, % at 21.7 µM. 220,000 compounds, 0.37% hits. AID 782
Mcl1-Noxa inh – Mcl-1/Noxa interaction inhibition. Q07820. TR-FRET Mcl-1/Noxa peptide binding, 2 h. inhibition, % at 21.7 µM. 220,000 compounds, 1.5% hits. AID 1022;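 active means compounds that cut the protein-peptide binding signal by more than 50% relative to plate controls in a single-dose test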;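 further: His-tagged Mcl-1 with rhodamine Noxa BH3 peptide and terbium anti-His antibody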
NCF1 inh – p47phox (human) inhibition | P14598 | p47phox/p22phox peptide binding, fluorescence polarization, 2 h | inhibition, % at 24.7 µM | 220,000 compounds, 0.53% hits | AID 1274
Target sequence (P14598 whole entry, looked up): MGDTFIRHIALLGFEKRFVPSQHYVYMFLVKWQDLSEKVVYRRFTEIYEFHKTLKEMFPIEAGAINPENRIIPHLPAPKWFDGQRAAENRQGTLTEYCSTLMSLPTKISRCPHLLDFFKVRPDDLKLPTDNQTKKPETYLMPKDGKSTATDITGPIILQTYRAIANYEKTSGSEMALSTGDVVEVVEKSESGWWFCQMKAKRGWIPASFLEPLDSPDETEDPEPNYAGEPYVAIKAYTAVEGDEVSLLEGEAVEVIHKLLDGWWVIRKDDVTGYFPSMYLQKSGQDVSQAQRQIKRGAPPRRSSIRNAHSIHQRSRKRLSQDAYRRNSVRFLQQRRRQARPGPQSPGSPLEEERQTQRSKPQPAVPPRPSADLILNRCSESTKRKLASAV
Mcl1-Bid inh – Mcl-1/Bid interaction inhibition. Q07820. TR-FRET Mcl-1/Bid-Dy647 peptide binding, 1536-well. inhibition, % at 21.7 µM. 220,000 compounds, 0.97% hits. AID 1021;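 active means compounds that cut the binding signal by more than half at the single screening dose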;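 further: His-tagged Mcl-1 with europium anti-His antibody binding Bid BH3 peptide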
Bim-Mcl-1 – human Bim-Mcl-1 interaction inhibition. Q07820. Bead-based flow cytometry, Bim peptide-Mcl-1 binding. inhibition, % at 10 µM. 190,000 compounds, 0.1% hits; in the data active means inhibition above about 40%
Hits are given with their value; . = inactive; / = not tested or not shown; [ ] = another dose, or the depositor's remark.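 How the source made its calls, unless noted: active means inhibition above about 30% (limit read from the data); inactive means the rest.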

SMILES	14-3-3 Bad inh	eIF4E-4G inh	Mcl1-Noxa inh	NCF1 inh	Mcl1-Bid inh	Bim-Mcl-1
CC1CCCN(C(=O)CSc2nnc(-c3cccnc3)n2C2CCCCC2)C1 (centres undefined)	.	.	.	.	.	.
COc1ccc(/C=N/Nc2snc(SC)c2C#N)cc1OC	.	.	67	.	.	.
COc1cccc(CNC(=O)C2CCN(S(=O)(=O)c3ccccc3)CC2)c1	.	.	.	.	.	.
COc1cccc(C2C3=C(N=c4s/c(=C\c5cccc(O)c5)c(=O)n42)c2ccccc2CC3)c1OC (centres undefined)	.	.	.	.	.	.
Cc1c(C(=O)Nc2ccc(F)cc2)cn2c(nc3ccccc32)c1C#N	.	.	.	.	.	/
Cc1cc(-c2csc(NC(=O)c3ccccc3C(F)(F)F)n2)c(C)n1Cc1ccccc1	.	.	.	.	.	.
COc1ccccc1N1CCN(C2CCN(C(=O)c3cccs3)CC2)CC1	.	.	.	.	58.1	.
CCC1CCC2(CC1)NC(CO)(CO)CO2 (centres undefined)	.	.	.	.	64	.
COc1ccc(N2CCN(C(=O)CCNC(=O)Cn3ccc4ccccc4c3=O)CC2)cc1	.	78.5	.	.	.	.
CC(C)(C)c1[nH]nc2c1C(c1ccc(OC(=O)c3ccco3)cc1)C(C#N)=C(N)O2 (centres undefined)	.	43	.	.	.	.
O=S(=O)(c1ccc2nc(Cc3ccccc3)[nH]c2c1)N1CCOCC1	87.9	.	.	.	.	.
Cc1ccc(N=Cc2c(O)n(-c3nccs3)c(=O)c3ccccc23)cc1	.	.	.	.	.	.
O=C1C2C3C=CC(C3=C(c3ccccc3)c3ccccc3)C2C(=O)N1Cc1ccccc1 (centres undefined)	.	.	64	.	.	.
Cn1cc(CNCc2cn(C)nc2-c2ccc(C3CCCCC3)cc2)cn1	.	.	.	.	.	.
CSc1ncccc1C(=O)OCC(=O)NC(C)C	.	.	.	.	.	.
CCN(CC)c1ccc(CNc2nc3ccccc3n2CCN2CCCCC2)cc1	.	.	.	.	.	.
CC(C)CC(c1nnnn1CCc1ccccc1)N1CCN(C(=O)c2ccco2)CC1 (centres undefined)	.	.	.	.	.	.
CC(=O)Nc1c(O)nc(SCC(=O)Nc2nnc(SCc3ccccc3)s2)[nH]c1=O	.	.	.	.	.	.
COc1ccc(CNC(=O)Cn2nc(C(F)(F)F)c3c2CCC3)cc1	.	.	.	.	.	.
CN(C)S(=O)(=O)c1cccc(C(=O)OCC(=O)c2ccc3c(c2)NC(=O)CO3)c1	.	.	.	.	.	89
O=C(COC(=O)c1cc(=O)[nH]c(=O)[nH]1)Nc1cccc(S(=O)(=O)N2CCCCC2)c1	.	.	.	.	.	.
CCN1CCN(Cc2ccc(NC(=O)c3cc(NC(=O)c4cc5cccc(OC)c5o4)cc(OC)c3)cc2C(F)(F)F)CC1	.	.	.	57	.	/
CCN(CC)S(=O)(=O)c1cccc(C(=O)N[C@H](C(=O)O)C(C)C)c1	.	.	.	92	.	.
N/C(=N\OC(=O)COc1ccc2ccccc2c1)c1cccnc1	.	.	.	.	61	.
C/C=C(\C)C(=O)Nc1cccc(C2=NOC3(C2)C[C@@H](C(N)=O)N(C(=O)c2ccccc2C(=O)c2ccccc2)C3)c1 (some centres undefined)	.	.	.	.	.	/
SMILES	14-3-3 Bad inh	eIF4E-4G inh	Mcl1-Noxa inh	NCF1 inh	Mcl1-Bid inh	Bim-Mcl-1
CN(c1cccc(NC(=O)c2cccc([N+](=O)[O-])c2)c1)S(C)(=O)=O	.	.	.	.	.	.
O=C(O)CCC(=O)N1N=C(c2ccc(Br)cc2)CC1c1cccs1 (centres undefined)	82.1	.	.	.	.	.
COCCCNC(=O)c1ccc2c3c(onc13)-c1ccccc1C2=O	.	.	55.5	.	.	/
Cc1ccc(SCc2cc(=O)n3ccsc3n2)c(C)c1	.	.	.	.	.	.
CNC(=S)Nc1sc2c(c1C(=O)OC)CCC2	.	.	75	.	.	.
CCOc1cc(S(=O)(=O)Nc2ccc(Cl)cn2)ccc1F	.	.	.	.	.	.
Clc1cccc(N/N=C/c2ccc(N3CCOCC3)s2)c1	.	.	86.8	.	.	.
Cc1nc2ccc(Nc3ccncc3)cc2s1	.	.	.	.	.	.
CCOc1ccc(NC(=O)NNC(=O)c2ccc(CC)s2)cc1	.	.	.	.	.	.
COc1ccc2c3c(cccc13)C(=O)N(O)C2=O	.	.	.	.	.	.
O=C(c1c(F)c(F)c(F)c(F)c1F)N1CCN(c2cccc(C(F)(F)F)c2)CC1	.	.	.	.	.	.
CC1(c2ccccc2)NC(=O)N(CC(=O)Nc2ccc3c(c2)OCO3)C1=O (centres undefined)	.	.	.	.	.	.
COc1ccc(C(=O)/C=C/Nc2ccc(S(N)(=O)=O)cc2)cc1OC	.	.	.	.	.	/
CCCCC(c1nnnn1C1CCCC1)N1CCN(C2CCCC2)CC1 (centres undefined)	.	.	.	.	.	.
O=C(Nc1ccc2c(c1)OCCO2)c1c(F)cccc1F	.	.	.	.	.	.
COc1ccccc1NC(=O)c1sc2ncn(Cc3ccc(C)cc3)c(=O)c2c1C	.	.	.	.	73.5	.
COc1ccccc1N1CCN(C2CCN(C(=O)c3cc(OC)c(OC)c(OC)c3)CC2)CC1	79.0	.	.	.	.	.
Cc1ccc(S(=O)(=O)N2C(=O)/C(=C3\SC(=S)NC3=O)c3ccccc32)cc1	.	.	70.4	.	.	/
O=C(CCN1CCN(CCO)CC1)Nc1ccc(OCc2ccccc2)cc1	.	.	.	.	55	.
Cc1cc(C(=O)NCc2ccccc2Cl)n(-c2ccccc2)n1	.	.	.	.	.	/
Cc1cc(C)n(C(=O)/C=C/c2cccs2)n1	.	.	.	.	.	/
Cc1ccc(/C=C/C(=O)Nc2ccc(S(=O)(=O)Nc3ncccn3)cc2)cc1	.	.	.	.	.	.
COc1ccc(C2CC(=O)c3cnc(Nc4cc(C)cc(C)c4)nc3C2)cc1 (centres undefined)	75.6	.	.	.	.	.
CC1CCCCC1NCC(=O)NCc1ccc(F)cc1 (centres undefined)	.	.	.	.	58	.
Cc1ccccc1NC(=O)CSc1ccsc1[N+](=O)[O-]	.	.	71	.	.	.
CCN1CCN(c2cc(C)c3cc(NC(=O)c4ccc(Br)o4)ccc3n2)CC1	.	.	.	.	.	.
Cc1ccccc1-n1c(C)nnc1SCC(=O)NC1CCCc2ccccc21 (centres undefined)	92[fluorescence artefact?]	.	.	.	.	.
COc1ccc(-c2nnc(CSc3nc4ccccc4c(=O)n3CC(C)C)o2)cc1OC	/	/	.	37	.	.
Clc1cc(Br)ccc1OCCn1ccnc1	78	.	.	.	.	.
COc1ccc(CN2C(=O)CN=C2Nc2cccc(C)c2C)cc1	82	.	.	.	.	.

Assay outcomes: PubChem BioAssay, several laboratories
